Data from PubChem BioAssay (NCATS).
Inconclusive results are not listed. A number with no mark means an inactive call. Active and inactive are the calls of the source. The call rests on the fitted dose curve; in most records, active means well fitted cell-killing curve with a large enough effect; inconclusive means small, poorly fitted or top-dose-only effect, or effect the other way; inactive means no such curve, though single readings can be large or run the other way.

experiment: Quantitative High-Throughput drug screen in 47 multiple myeloma cell lines against the NCATS MIPE library collection: MM1R_ATCC cell viability assay (AID 1918981); conditions: MM1R multiple myeloma cells, CellTiter-Glo viability, 48 h; series mostly up to 45.8 µM; viability (% of control): at the top concentration
Outline: (§1)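 ATP-based luminescence (CellTiter-Glo, 5 min RT incubation) quantified surviving cells following two days' treatment with MIPE 4.0 agents at 37 °C, 5% CO2.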
Further: nearly all actives have a fitted effect of over 35% in size.
Potency means the concentration at half of the fitted maximal effect.

SMILES	Potency	viability (% of control) [%]
Cc1ccc(-c2cc(C(F)(F)F)nn2-c2ccc(S(N)(=O)=O)cc2)cc1	8.33 µM (active)	
CN(Cc1cnc2nc(N)nc(N)c2n1)c1ccc(C(=O)N[C@@H](CCC(=O)O)C(=O)O)cc1	0.935 µM (active)	
Cc1cc(C(C)(C)C)cc(C)c1CC1=NCCN1		105
Fc1ccc([C@@H]2CCNC[C@H]2COc2ccc3c(c2)OCO3)cc1	18.7 µM (active)	
O=C1N(c2ccccc2)c2ccccc2C1(Cc1ccncc1)Cc1ccncc1	26.4 µM (active)	
Cc1cc(C(C)(C)C)c(O)c(C)c1CC1=NCCN1		113

experiment: Quantitative High-Throughput drug screen in 47 multiple myeloma cell lines against the NCATS MIPE library collection: LP1_DSMZ cell viability assay (AID 1918982); conditions: LP1 myeloma viability, CellTiter-Glo ATP luminescence, 48 h; series mostly up to 45.8 µM; viability (% of control): at the top concentration
Outline: as §1

SMILES	viability (% of control)	Potency
CN(C)CCOC(c1ccccc1)c1ccccc1	107%	
COc1ccccc1N1CCN(CC(O)COc2cccc3ccccc23)CC1 (stereo not drawn)	89.5%	
CC(C)(Oc1ccc(C2CC2(Cl)Cl)cc1)C(=O)O (stereo not drawn)	94.5% [at 92.2 µM]	
NCCS(=O)(=O)O	91.2%	
CC(C(=O)O)c1cccc(C(=O)c2ccccc2)c1 (stereo not drawn)	92.9%	
O=C(C1CCCCC1)N1CC(=O)N2CCc3ccccc3C2C1 (stereo not drawn)	112%	
N[C@@H](Cc1c[nH]c2ccc(O)cc12)C(=O)O	108%	
CN1CCN(C2=Nc3cc(Cl)ccc3Nc3ccccc32)CC1	81%	
C[C@H]1c2cccc(O)c2C(O)=C2C(=O)[C@]3(O)C(O)=C(C(N)=O)C(=O)[C@@H](N(C)C)[C@@H]3[C@@H](O)[C@@H]21	90.7%	
Nc1nnc(-c2cccc(Cl)c2Cl)c(N)n1	98.6%	
Cc1ccccc1N1C(=O)c2cc(S(N)(=O)=O)c(Cl)cc2NC1C (stereo not drawn)	105%	
CC(CCc1ccc(O)cc1)NCCc1ccc(O)c(O)c1 (stereo not drawn)		20.9 µM (active)
